RE007 growth inh – less growth of the S. pombe RE007 Vpr strain. S. pombe RE007 Vpr strain, BacTiter-Glo ATP luminescence, 24 h. Potency, µM (highest dose often 92.2 µM), for inactives: at the top dose activity change, negative = less growth, hits mostly inhibitors. 360,000 tested, 0.21% active. AID 651644; active = well fitted falling curve with a large enough effect; inconclusive = small, poorly fitted or top-dose-only effect; inactive = no such curve, though single readings can be large or run the other way; also: % is scaled to controls: 0 for no effect and ±100 for the full control effect; nearly all actives have a fitted effect of over 50% in size
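Fission yeast strain RE007, carrying one chromosomally integrated HIV-1 vpr copy, was seeded at OD 0.01 in PMG+AL medium with 23 nL pinned compound. After 24 h at 30 °C and 99% humidity, viability was read by BacTiter-Glo luminescence.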
FBPA Giardia inh – blocks Giardia fructose-bisphosphate aldolase activity; A8B2U2; purified Giardia FBPA; Potency, µM (highest dose often 59.6 µM), for the others: at the highest dose activity, negative = inhibition, most hits filed as inhibitors; 290,000 tested, 0.71% active; AID 2451; also: % is scaled to controls: 0 for no effect and ±100 for the full control effect; nearly all actives have a fitted effect of over 55% in size
Target sequence (A8B2U2 whole entry, looked up): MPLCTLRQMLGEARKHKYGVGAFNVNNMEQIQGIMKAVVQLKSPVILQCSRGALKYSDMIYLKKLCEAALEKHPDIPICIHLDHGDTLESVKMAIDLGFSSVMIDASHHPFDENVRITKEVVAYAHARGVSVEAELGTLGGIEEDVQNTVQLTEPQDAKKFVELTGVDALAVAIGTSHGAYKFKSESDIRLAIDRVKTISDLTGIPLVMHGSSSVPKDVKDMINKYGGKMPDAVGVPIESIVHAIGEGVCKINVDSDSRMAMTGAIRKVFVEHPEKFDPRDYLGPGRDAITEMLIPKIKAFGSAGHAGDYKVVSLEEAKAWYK
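40 nM FBPA preincubated 10 min at RT with compound (up to 57.5 uM final), then substrate plus GAPDH/TPI/NAD/arsenate coupling and diaphorase/resazurin added. Fluorescence read after 20 min at RT, 525/598 nm.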
SARS PLpro yeast – SARS-CoV PLP inhibition in yeast; AID 485353; Potency, µM (highest dose often 32.9 µM), inactives show at the highest dose activity, positive = growth rescue, actives largely listed as activators; S. cerevisiae expressing SARS-CoV PLpro, growth rescue; 330,000 tested, 0.19% active; calls by dose curve; also: 0% is about no effect; nearly all actives have a fitted effect of over 55% in size
LmPK inhibitor – blocks Leishmania mexicana pyruvate kinase activity; Q27686; purified LmPK, Kinase-Glo ATP luminescence, 1 h; Potency, µM (doses to about 57.5 µM), without a hit: at the highest dose activity change, negative = inhibition, usual class: inhibitors; 290,000 tested, 0.37% active; AID 1721; also: % is scaled to controls: 0 for no effect and ±100 for the full control effect
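In 50 mM imidazole pH 7.2 with 7 mM MgCl2, LmPK (0.1 nM) turned over PEP (0.5 mM) and ADP (0.1 mM) for 1 h at room temperature. Luciferase read-out of ATP.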
Tb PYK inh – T. brucei pyruvate kinase inhibition | Q57TT1 | TbPYK enzyme, Kinase-Glo Plus ATP luminescence, 45 min | Potency, µM (titrated, usually from 76.8 µM), for inactives: at the highest dose activity, negative = inhibition, usual class: inhibitors | 410,000 tested, 0.12% active | AID 624173; also: % is scaled to controls: 0 for no effect and ±100 for the full control effect; nearly all actives have a fitted effect of over 50% in size
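TbPYK + substrate in 50 mM TEA pH 7.2, 100 mM KCl, 10 mM MgCl2, 0.05% BSA, 0.01% Tween-20; cpd pinned; ADP 130 uM final; 45 min RT; Kinase-Glo Plus 10 min; luminescence endpoint.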
Active calls of the source: *; ! = not active in a repeat. Shown are actives, neighbours in structure and some others; about 1.1% of the full set was active somewhere. Unless noted, calls follow the shape of the dose curve; as a rule, active = well fitted curve in the direction sought with a large enough effect; inconclusive = small, poorly fitted or top-dose-only effect, or another doubt; inactive = no such curve, though single readings can be large; an effect the other way counts as inactive or inconclusive. Potency is read from the fitted curve at half-maximal effect.

For O=C(O)c1cc(-c2ccco2)nc2ccc(Br)cc12 the results were RE007 growth inh -30%, FBPA Giardia inh -27%, SARS PLpro yeast -3%, LmPK inhibitor 3% and Tb PYK inh 18µM*!.
Screening O=C(Nc1ccc2ccccc2c1)c1onc2c1CCCC2 returned RE007 growth inh 3.5µM*, FBPA Giardia inh -5%, SARS PLpro yeast -6%, LmPK inhibitor -12% and Tb PYK inh -1%.
Screening COc1cc(SSc2cc(OC)cc([N+](=O)[O-])c2N)c(N)c([N+](=O)[O-])c1 returned RE007 growth inh inconclusive, FBPA Giardia inh inconclusive, SARS PLpro yeast -19%, LmPK inhibitor 16% and Tb PYK inh 2.8µM*.
For O=C(NCCCN1CCCC1=O)c1cc2nc(-c3ccco3)cc(C(F)(F)F)n2n1 the results were RE007 growth inh -12%, FBPA Giardia inh 6%, SARS PLpro yeast 22µM*, LmPK inhibitor 0% and Tb PYK inh 5%.
`COc1ccc(C)cc1NC(=O)NCc1ccco1` gave RE007 growth inh -7%, FBPA Giardia inh -1%, SARS PLpro yeast -1%, LmPK inhibitor 4% and Tb PYK inh 0%.
Screening CCCCCC/C=N/Nc1nnc(Cc2ccc(OC)c(OC)c2)c(=O)[nH]1 returned RE007 growth inh 30%, FBPA Giardia inh -14%, SARS PLpro yeast 0%, LmPK inhibitor -2% and Tb PYK inh -3%.
For CCOC(=O)C1=C(Cc2ccc(OC)cc2)C(=O)c2ccccc2C1=O the results were RE007 growth inh -12%, FBPA Giardia inh 1.4µM*, SARS PLpro yeast -27%, LmPK inhibitor -17% and Tb PYK inh inconclusive.
Screening Fc1ccc(-c2nnc(NC3=NCCCCC3)o2)cc1 returned RE007 growth inh inconclusive, FBPA Giardia inh -7%, SARS PLpro yeast -8%, LmPK inhibitor 16µM* and Tb PYK inh inconclusive.
Screening Cc1nn(C)c(C)c1S(=O)(=O)N(CC(=O)Nc1nccs1)c1ccc(C(C)C)cc1 returned RE007 growth inh 1%, FBPA Giardia inh 1%, SARS PLpro yeast 23%, LmPK inhibitor 7% and Tb PYK inh -1%.
Screening CC(=O)c1cc2c(=O)c3cc(C)ccc3oc2nc1C returned RE007 growth inh -14%, FBPA Giardia inh -2%, SARS PLpro yeast 11%, LmPK inhibitor 14µM* and Tb PYK inh -16%.
For CCOc1ccccc1NC(=O)C(CC)Sc1nc2ncccc2[nH]1 (stereo unspecified) the results were Tb PYK inh 1%.
`CCCCCCCN1N=C(C)C(C(=O)c2ccccc2)C1=O` (stereo unspecified) gave RE007 growth inh -2%, FBPA Giardia inh -10%, SARS PLpro yeast 10µM*, LmPK inhibitor 8% and Tb PYK inh -6%.
CCCc1cc(=O)n2[nH]c(NCc3c(Cl)cccc3Cl)nc2n1 was read as RE007 growth inh 0%, FBPA Giardia inh 4%, SARS PLpro yeast 3%, LmPK inhibitor 2% and Tb PYK inh 2%.
Screening COc1ccccc1OC1=NS(=O)(=O)c2ccccc21 returned RE007 growth inh 17%, FBPA Giardia inh 25%, SARS PLpro yeast -1%, LmPK inhibitor 13µM* and Tb PYK inh 0%.
Screening COc1cc(-c2oc3cc(O)cc(O)c3c(=O)c2O[C@@H]2O[C@H](CO)[C@@H](O)[C@H](O)[C@H]2O)cc(OC)c1O returned FBPA Giardia inh -21%.
For Cc1ccc(-n2nnc(-c3nccn3C)n2)cc1 the results were RE007 growth inh inconclusive, FBPA Giardia inh 1%, SARS PLpro yeast -2%, LmPK inhibitor 14µM* and Tb PYK inh inconclusive.
For COC(=O)c1cc2sc(C)cc2n1CC(=O)Nc1ccc(C)cc1Cl the results were Tb PYK inh 1%.
Screening Oc1ccc(-c2nc3ccccc3s2)cc1 returned RE007 growth inh inconclusive, FBPA Giardia inh 4%, SARS PLpro yeast -5%, LmPK inhibitor 16µM* and Tb PYK inh -10%.

Assay outcomes: PubChem, National Center for Advancing Translational Sciences (NCATS)
